Screening data from PubChem BioAssay.
Rows were chosen to be rich in hits. Some 18% of all compounds tested hit in one or more screens of this group.
Six1-Eya2 inh: blocks human Six1 binding to Eya2. AlphaScreen GST-Six1/His-Eya2 binding, biochemical; active compounds read low. activity change, % (concentration not given with the values). 0.56% of 360,000 active. AID 651725; in the data active = activity change below about -65%; inconclusive = mostly about -30% to -63%
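Six1/Eya2 binding was read as AlphaScreen signal after compounds were pinned into GST-Six1 plus His-tagged Eya2 (5X stock 250/500 nM) in pH 8.0 Tris/NaCl/TCEP buffer, beads added, then incubated 1 h, 37 C, dark.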
DT40 TDP1 no CPT: qHTS for Inhibitors of human tyrosyl-DNA phosphodiesterase 1 (TDP1): qHTS in cells in absence of CPT; Potency, µM (series often up to 46.2 µM), for inactives: at the highest dose activity change, negative = growth inhibition, actives largely listed as inhibitors; 15% of 420,000 active; DT40 Tdp1-/- hTDP1 cells, no CPT, ATP luminescence, 48 h; also: potency is read from the fitted curve at half-maximal effect; nearly all actives have a fitted effect of over 55% in size
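No-CPT arm: Tdp1-/-;hTDP1 DT40 cells (400/well) plus compounds, incubated ≥48 hr at 37 °C. Readout CellTiter-Glo luminescence.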
DT40 TDP1 CPT: DT40-hTDP1 cell growth loss with CPT | Potency, µM (series often up to 46.2 µM), without a hit: at the top dose activity change, negative = growth inhibition, usual class: inhibitors | chicken DT40 Tdp1-/-;hTDP1 cells + 20 nM CPT, ATP luminescence, 48 h | 12% of 420,000 active; also: potency is read from the fitted curve at half-maximal effect; nearly all actives have a fitted effect of over 55% in size
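Chicken DT40 Tdp1-/- cells stably complemented with human TDP1 were seeded at 400 cells/well in medium containing 20 nM camptothecin, exposed to pin-transferred compounds, and grown at 37 °C for at least 48 hr. Viability was read as ATP luminescence.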
IL-1B inflam inh: inflammasome signaling inhibition, IL-1 beta readout; activity change, % at 57.5 µM; THP-1 LPS/ATP IL-1B secretion, AlphaLISA, 16 h; active compounds read low; 4.7% of 360,000 active; in the data active = activity change below about -50%; inconclusive = mostly about -30% to -49%
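Secreted IL-1B measured by AlphaLISA bead assay after 16 h compound exposure of THP-1 cells; compounds (final up to 57.5 uM) added 1 h before LPS (250 ng/mL) and ATP (1.25 mM) stimulation; lower signal means less secretion.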
TDP1 inh: inhibitors of human tyrosyl-DNA phosphodiesterase TDP1. Q9NUW8. Potency, µM (series often up to 130 µM), for inactives: at the top dose activity change, negative = inhibition, most hits filed as inhibitors. recombinant TDP1, AlphaScreen DNA substrate cleavage. 0.28% of 350,000 active; also: potency is read from the fitted curve at half-maximal effect; nearly all actives have a fitted effect of over 40% in size
Target sequence (Q9NUW8 whole entry, looked up): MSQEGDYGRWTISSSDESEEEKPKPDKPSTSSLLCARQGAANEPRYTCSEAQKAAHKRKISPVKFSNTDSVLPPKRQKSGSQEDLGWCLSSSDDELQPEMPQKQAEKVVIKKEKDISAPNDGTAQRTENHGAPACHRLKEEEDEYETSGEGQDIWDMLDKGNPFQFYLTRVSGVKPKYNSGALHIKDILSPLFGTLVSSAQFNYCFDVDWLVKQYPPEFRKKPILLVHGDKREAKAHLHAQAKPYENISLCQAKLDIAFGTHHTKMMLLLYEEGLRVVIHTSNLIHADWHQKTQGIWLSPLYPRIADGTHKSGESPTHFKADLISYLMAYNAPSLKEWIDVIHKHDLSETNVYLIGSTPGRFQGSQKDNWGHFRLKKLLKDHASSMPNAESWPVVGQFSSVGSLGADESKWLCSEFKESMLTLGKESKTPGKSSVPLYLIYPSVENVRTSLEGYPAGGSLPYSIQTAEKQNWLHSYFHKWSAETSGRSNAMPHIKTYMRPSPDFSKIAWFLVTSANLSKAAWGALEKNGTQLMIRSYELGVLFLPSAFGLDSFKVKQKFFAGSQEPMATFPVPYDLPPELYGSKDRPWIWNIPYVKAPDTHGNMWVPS
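Compounds were preincubated with Tdp1 (1 nM final) for 15 min at room temperature before substrate (15 nM final) started a 5 min reaction; beads (10 ug/ml final) were then added for 10 min before AlphaScreen detection.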
CtBP-E1A blk: CtBP/E1A binding inhibition; AlphaScreen GST-E1A/His-CtBP binding, 1536-well; active compounds read low; activity change, % (test concentration not listed); 0.49% of 340,000 active; AID 651724; in the data active = activity change below about -65%; inconclusive = mostly about -30% to -63%
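GST-E1A and His-tagged CtBP (125 nM each as 5X stock) were preincubated with pin-transferred compound for 2 h at 37 °C in the dark, then glutathione donor and nickel acceptor beads were added for 1 h before AlphaScreen reading.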
An asterisk follows results filed as active; u = inconclusive; x = no result shown; ! = not active in a repeat; [ ] = dose if it differs, or a comment. Unless noted, calls follow the shape of the dose curve; as a rule, active = well fitted curve in the direction sought with a large enough effect; inconclusive = small, poorly fitted or top-dose-only effect, or another doubt; inactive = no such curve, though single readings can be large; an effect the other way counts as inactive or inconclusive. % is scaled to controls: 0 for no effect and ±100 for the full control effect.

SMILES | Six1-Eya2 inh | DT40 TDP1 no CPT | DT40 TDP1 CPT | IL-1B inflam inh | TDP1 inh | CtBP-E1A blk
CCc1ccc(N(CC(=O)NC(C)(C)C)C(=O)CNC(=O)c2cccs2)cc1 | 3 | 0% | -3% | -3 | -3%[0.0935 µM] | -14
O=C(NCC(=O)N1CCOCC1)OCc1ccccc1 | 6 | -10% | -10% | 8 | x | x
OCC1CCCN(Cc2cn(Cc3ccccc3)nc2-c2cc3ccccc3o2)C1 (stereo not drawn) | 2 | u | -27% | -62* | 3% | -19
COc1cc(-c2noc(C)c2/C=C/c2ccc(OC(C)=O)cc2)cc(OC)c1OC | -16 | 0.82µM* | 0.73µM* | 67 | x | -8
CCCCSc1nc(SCC(=O)NCc2ccco2)c2c3c(sc2n1)COC(C)(CC)C3 (stereo not drawn) | -8 | -6% | -1% | -5 | 5% | -9
COc1cc(NC(=O)c2c(F)c(F)c(F)c(F)c2F)c(OC)cc1Cl | 0 | u | -28% | -101* | 0% | 15
CCC(C)[C@H]1CNCCN1CC1(c2ccccc2)CC1 (stereo partly drawn) | 7 | 18µM* | 21µM* | -15 | -4% | x
Cc1nnc2sc(SCc3ccccc3)nn2c1=O | x | x | x | x | 0% | x
COCCN(C(=S)Nc1cc(C)cc(C)c1)C(C)c1cccs1 (stereo not drawn) | 0 | u | 18µM* | -10 | 5% | -4
COc1cc(/C=N/NC(N)=O)ccc1OCC(=O)Nc1ccc(C)c(C)c1 | 3 | 7% | -5% | -7 | -5% | -12
CN(C)/C=C/C(=O)c1ccc(Br)s1 | 0 | 7% | -13% | -6 | 0% | -5
CCOc1cc(/C=N/NC(=O)c2nn(C)cc2Br)ccc1OCc1ccccc1 | -2 | 10µM* | 15µM* | 28 | 3% | 7
CN(C)S(=O)(=O)c1ccc(N2CCCC2)c(C(=O)Nc2nc3ccc(F)cc3s2)c1 | -14 | -30% | -21% | -51* | 7% | -3
CCOc1ccc2[nH]c(=O)c(C(c3nnnn3Cc3ccco3)N3CCC(C)CC3)cc2c1 (stereo not drawn) | 16 | 26µM* | -79% | -5 | 0% | 0
CC1C/C(=C\c2ccccc2[N+](=O)[O-])c2nc3ccccc3c(C(=O)O)c2C1 (stereo not drawn) | -7 | -13% | -4% | -3 | 4% | -5
COc1ccc(-n2ccnc2SCC(=O)NC2CCCC2)c(OC)c1 | 6 | -30% | u | -5 | -2% | -3
CCOc1ccc(CCNC(=O)C2CCCN(S(=O)(=O)c3c(C)n[nH]c3C)C2)cc1OCC (stereo not drawn) | -4 | 9.2µM* | u | 3 | -3% | -1
CCCNC(=O)c1cc(C2CCCCN2C(=O)c2ccc3c(c2)CCO3)on1 (stereo not drawn) | -1 | -24% | -12% | 9 | x | 3
Cc1ccc(S(=O)(=O)N2CCN(C(=O)N3CCCC3)CC2)cc1 | 2 | 1% | -9% | 3 | x | -13
COc1ccc(-n2nc(C)cc2Nc2ccccc2C(=O)O)cc1 | u | u | u | 41 | 2% | x
Cc1ccc(-n2nnc(-c3nsc(NC(=O)c4ccc(C)c(C)c4)n3)c2C)cc1 | x | 13µM* | 13µM* | x | 8% | x
CCN(CC)CCCNC(=O)c1cc2c(=O)n(C)c3ccccc3c2n1C | -7 | u | u | -87* | 2% | -2
COc1cccc(NC(=O)COC(=O)CCCC2=NS(=O)(=O)c3ccccc3N2)c1 | 0 | 23% | 0% | -9 | 2% | -10
c1ccc(CCn2nnnc2C(c2cccnc2)N2CCN(c3ccccc3)CC2)cc1 (stereo not drawn) | -6 | 11µM* | 13µM* | -16 | 2% | 8
Cc1c(C(=O)NCc2cccc([N+](=O)[O-])c2)sc(=O)n1Cc1ccc(C(C)C)cc1 | -11 | u | u | u | x | -14
SMILES | Six1-Eya2 inh | DT40 TDP1 no CPT | DT40 TDP1 CPT | IL-1B inflam inh | TDP1 inh | CtBP-E1A blk
COc1ccc(CNC(=O)CN(C(=O)Cn2nnc(-c3ccccc3F)n2)c2ccc(C)cc2)cc1 | 1 | 16% | -5% | 6 | -5% | -10
S=C(NCCc1ccccc1)N/N=C/c1ccc(Cl)cc1 | -23 | u | u | -2 | x | -18
COc1ccccc1NS(=O)(=O)c1cc(NC(=O)c2cccnc2)ccc1N1CCCCC1 | -6 | 23µM* | u | u | 2% | -7
O=C1CCCC2=C1C(c1ccc(O)c(O)c1)Nc1ccc3ccccc3c12 (stereo not drawn) | -3 | 10µM* | u | -12 | x | 1
Fc1ccccc1/C=C/c1ccc2ccccc2n1 | 33 | u | u | 8 | -3% | 8
COc1ccc(NC(=O)CSc2nc3ccccc3c(=O)n2Cc2cccs2)c(OC)c1 | x | x | x | x | 2% | x
C#CCN1C=CC(=O)[C@@H](OC(=O)Nc2ccccc2Br)[C@H]1c1ccccc1Br | -2 | u | 23µM* | -17 | x | -1
Cc1ccc(OCC(=O)Nc2cc(C(=O)O)cc(C(=O)O)c2)cc1C | -1 | u | 6.5µM* | 25 | 4% | 2
CCc1nc2c(OCc3cc(Cl)cc(Cl)c3)cccn2c1N(C=O)Cc1ccc(OC)cc1 | 1 | u | 23µM* | -79* | x | 12
CC(=O)c1ccc(Nc2nc(C(N)CCc3ccccc3)cs2)cc1 (stereo not drawn) | 1 | 16µM* | u | u | x | -7
COc1ccc(S(=O)(=O)N2CCCCC2)cc1NC(=O)CNc1ccccc1N1CCCC1=O | 0 | 17% | -2% | -1 | 0%[56.1 µM] | 2
CC(=NO)c1ccc2c(c1)Cc1cc([N+](=O)[O-])ccc1-2 | -25 | 13µM* | u | -9 | x | u
CCOC(=O)c1cc(-c2ccccc2)n(CC(=O)Nc2ccccc2OCC)c1C | x | 9.2µM* | -81% | x | 4% | x
O=C(CN1CCC(C(=O)c2ccc3c(c2)OCCO3)CC1)Nc1ccccc1C(F)(F)F | -3 | u | u | -57* | 3% | 3
COC(=O)c1c(C)nn(-c2ccc(F)cc2)c1-n1cccc1 | x | u | u | x | 8% | x
CC[C@]1(O)C[C@H]2CN(CCc3c([nH]c4ccccc34)[C@@](C(=O)OC)(c3cc4c(cc3OC)N(C=O)[C@H]3[C@@](O)(C(=O)OC)[C@H](OC(C)=O)[C@]5(CC)C=CCN6CC[C@]43[C@@H]65)C2)C1 | x | 0.24µM*! | 0.24µM* | x | 2% | x
CCOC(=O)c1noc2nc(C)n(CC(=O)Nc3ccccc3F)c(=O)c12 | x | 3% | -6% | x | 2% | x
Cc1nc(SCc2c(F)cccc2Cl)n[nH]1 | 11 | -6% | u | 0 | 4% | 17
COc1ccc(NC(=O)CN(C)C(=O)C23CC4CC(CC(C4)C2)C3)cc1 | -1 | u | 2% | -15 | 1% | 4
S=C(c1ccc(N2CCCC2)cc1)N1CCCCC1 | u | 18µM* | 16µM* | -19 | 11% | -13
c1ccc2c(c1)c1ccccc1n1c(-c3ccc4c(c3)OCO4)nnc21 | 2 | 21µM* | u | -57* | -1% | 7
